“And” between values parts separate entries of the source, which are not always exact repeats. Identical values can stand only once. Inconclusive results are not listed. The source made the active and inactive calls. Unless noted, the call rests on the fitted dose curve; in most records, active means well fitted curve in the direction sought with a large enough effect; inconclusive means small, poorly fitted or top-dose-only effect, or another doubt; inactive means no such curve, though single readings can be large; an effect the other way counts as inactive or inconclusive.

Test [1] addresses Alpha-galactosidase A (Homo sapiens) (UniProt P06280). The experiment in a line: Counterscreen for Glucocerebrosidase Inhibitors: qHTS Assay for Human alpha-Galactosidase at pH 4.5 (AID 992). Further: 0% is about no effect. In short, it runs like this: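 Read-out is 4-methylumbelliferone fluorescence (365 nm excitation, 440 nm emission) after a pH 10 NaOH/glycine stop. Reactions held 2 nM enzyme and 80 uM substrate at pH 4.5 for 20 min at room temperature.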
On the technique in general: Counterscreens check selectivity or assay interference.

A short description of test [2]: Validation of Assay for Modulators of Lamin A Splicing (AID 1459; active means well fitted curve in the direction sought with a large enough effect in the signal ratio; the % refers to the signal ratio;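 further: cells exposed to compound for two days before reading; 0% is about no effect; ratio rise marks activators and ratio drop marks inhibitors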). In short, it runs like this: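 S3 HeLa cells stably expressing a lamin A-EGFP splicing minigene and DsRed2 were seeded at 600 cells/well in Opti-MEM with 2% FBS, pin-dosed, and incubated 48 hrs at 37 °C, 5% CO2. Laser-scanning cytometry (488 nm) gave GFP/RFP total intensity ratio.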
The nature of test [3]: qHTS Assay for Lipid Storage Modulators (AID 1519; calls by dose curve; on activity change, negative = inhibition: on the % scale 0 is the no-effect control and ±100 the full control effect). The conditions noted are these: Drosophila S3 cells, BODIPY lipid droplet/cell ratio, laser cytometry, cells loaded with oleic acid. In short, it runs like this:
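Cells seeded at 5,000 per well were treated with compounds over a concentration series and loaded with oleic acid (400 uM, as added). Lipid droplet fluorescence (488 nm excitation, 500-530 nm channel) was read by laser-scanning cytometry and normalized to 20 uM Triacsin C.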
In general terms: Quantitative high-throughput screening tests each substance at several concentrations.

Test [4] has as its target DNA repair nuclease/redox regulator APEX1 (Homo sapiens) (UniProt P27695). The experiment in a line: qHTS Validation Assay for Inhibitors of the Human Apurinic/apyrimidinic Endonuclease 1 (APE1) (AID 1705;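 further: TAMRA fluorescence gain over two minutes as APE1 cuts a quenched THF abasic duplex; on the % scale 0 is the no-effect control and ±100 the full control effect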). In short, it runs like this: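 Human APE1 was preincubated with compound for 15 min at room temperature, then 50 nM (final) THF-abasic double-stranded DNA substrate bearing 5'-TAMRA and 3'-BHQ-2 was added. Incision-driven fluorescence rise (ex 525/em 598 nm) was read kinetically.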

The nature of test [5]: Counterscreen for APE1 Inhibitors: Fluorescent Dye Displacement Validation Assay (AID 1707).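 Further: plate controls were ThO with dsDNA and no compound for no effect and ThO without dsDNA for full effect.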 In a few lines: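 ThO 250 nM + dsDNA 50 nM (THF abasic site, 5'-TAMRA), Tris-HCl pH7.5/50mM NaCl/2 mM MgCl2/0.01% Tween-20; compounds pin-transferred; ex 480/em 540 nm endpoint. Neutral = no compound; no-DNA ThO wells = negative control.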
Test [6] addresses Endonuclease 4 (Escherichia coli (strain K12)) (UniProt P0A6C1). The experiment in a line: Counterscreen for APE1 Inhibitors: qHTS Validation Assay for Inhibitors of Endonuclease IV (AID 1708). Further: on the % scale 0 is the no-effect control and ±100 the full control effect. In short, it runs like this: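 qHTS concentration-response format; LOPAC1280 tested under APE1-screen conditions. 2 nM enzyme, 15 min compound preincubation at RT, then 50 nM TAMRA/BHQ-2 abasic substrate; kinetic fluorescence read, three reads at 60 s intervals.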

A short description of test [7]: Cell Viability - LYMP2-006 (AID 978). Further: on the % scale 0 is the no-effect control and ±100 the full control effect; nearly all actives have a fitted effect of over 60% in size. In short, it runs like this:
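Human lymphoblastoid cells, 2500 per well, were preincubated 5 hr at 37 C, then exposed to compounds for 24 hr at 37 C in complete medium. Viability was read as intracellular ATP by CellTiter-Glo luminescence; AC50 from Hill-equation fits of qHTS concentration-response data.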

The nature of test [8]: Cell Viability - LYMP2-007 (AID 979).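 Further: cells exposed to compound for 24 h before reading; 0% = DMSO only and the negative end = 92 µM tetraoctylammonium bromide; nearly all actives have a fitted effect of over 60% in size.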 In short, it runs like this:
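Human lymphoblastoid LYMP2-007 cells (2500/well) preincubated 5 h at 37 C, then treated 24 h at 37 C in complete medium. Viability by CellTiter-Glo ATP luminescence after 30 min at room temperature; AC50 from Hill fits.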

Test [9] can be described thus: Cell Viability - LYMP2-008 (AID 980). Further: on the % scale 0 is the no-effect control and ±100 the full control effect; nearly all actives have a fitted effect of over 60% in size. In short, it runs like this:
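LYMP2-008 lymphoblastoid cells (2500/well) plated 5 h, then treated 24 h at 37 C in complete medium. Viability read as intracellular ATP by CellTiter-Glo luminescence after 30 min at room temperature; AC50 from Hill fits.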

The nature of test [10]: Cell Viability - LYMP2-012 (AID 982).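 Further: cellular ATP by luciferase luminescence where a drop means cytotoxicity; cells exposed to compound for one day before reading; 0% = DMSO only and full loss = 92 µM tetraoctylammonium bromide; nearly all actives have a fitted effect of over 55% in size.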
Test [11] can be described thus: Cell Viability - LYMP2-014 (AID 983).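 Further: plate controls were DMSO only for no effect and 92 µM tetraoctylammonium bromide for full effect; nearly all actives have a fitted effect of over 50% in size.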 In a few lines: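 LYMP2-014 human lymphoblastoid cells, 2500/well, treated 24 h at 37 C in complete medium; viability by CellTiter-Glo ATP luminescence after 30 min at room temperature. AC50 from Hill fits of qHTS concentration-response; tetraoctylammonium bromide positive control.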
Test [12] is described as follows: Cell Viability - LYMP2-016 (AID 984). Further: on the % scale 0 is the no-effect control and ±100 the full control effect; nearly all actives have a fitted effect of over 55% in size. In a few lines:
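Human lymphoblastoid cells (LYMP2-016), 2500/well in complete medium, preincubated 5 hr at 37 C, then compound-treated 24 hr at 37 C. Intracellular ATP read by CellTiter-Glo luminescence after 30 min at room temperature; AC50 from Hill-equation concentration-response fits.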

A short description of test [13]: Cell Viability - LYMP2-018 (AID 985).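 Further: compound exposure lasted 24 hr at 37 °C; plate controls were DMSO only for no effect and tetraoctylammonium bromide at 92 µM for full effect; nearly all actives have a fitted effect of over 50% in size.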 In a few lines: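 Human lymphoblastoid LYMP2-018 cells, 2500/well, settled 5 hr at 37 C then exposed to compound 24 hr at 37 C; intracellular ATP measured by CellTiter-Glo luminescence. AC50 from Hill-equation concentration-response fits.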
A short description of test [14]: Cell Viability - LYMP2-020 (AID 986).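 Further: plate controls were DMSO only for no effect and tetraoctylammonium bromide at 92 µM for full effect; nearly all actives have a fitted effect of over 55% in size.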 In a few lines: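 Human lymphoblastoid LYMP2-020 cells (2500/well) preincubated 5 h at 37 C, then treated 24 h at 37 C. Viability measured as intracellular ATP by CellTiter-Glo luminescence after 30 min at room temperature; AC50 from Hill fits.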
A short description of test [15]: Cell Viability - LYMP2-022 (AID 987).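 Further: 0% = DMSO alone and full effect = tetraoctylammonium bromide at 92 µM; nearly all actives have a fitted effect of over 55% in size.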 In a few lines:
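LYMP2-022 lymphoblastoid cells (2500/well, complete medium) were treated with compounds for 24 hours at 37 C; intracellular ATP was then read by CellTiter-Glo luminescence after 30 min at room temperature. AC50 values were derived from Hill-equation fits.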

A short description of test [16]: Cell Viability - LYMP2-024 (AID 988).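 Further: plate controls were DMSO only for no effect and 92 µM tetraoctylammonium bromide for full effect; nearly all actives have a fitted effect of over 60% in size.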 In a few lines: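 Human lymphoblastoid LYMP2-024 cells (2500/well) rested 5 hr, then treated with compound for 24 hr at 37 C in complete medium. Viability was measured as intracellular ATP by CellTiter-Glo luminescence. AC50 values came from Hill-equation fits.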
A short description of test [17]: Cell Viability - LYMP2-026 (AID 989). Further: on the % scale 0 is the no-effect control and ±100 the full control effect; nearly all actives have a fitted effect of over 50% in size. In short, it runs like this: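 Human lymphoblastoid LYMP2-026 cells, 2500/well, exposed to compound 24 h at 37 C in complete medium. Viability as intracellular ATP by CellTiter-Glo luminescence; AC50 from Hill fits of qHTS concentration-response.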
Test [18] is described as follows: Cell Viability - LYMP1-002 - Assay at 24 hr (AID 993). Further: on the % scale 0 is the no-effect control and ±100 the full control effect. In a few lines:
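Human lymphoblastoid LYMP1-002 cells (2500/well) treated 24 h at 37 °C; viability as intracellular ATP by CellTiter-Glo luminescence. Tetraoctylammonium bromide as positive control; AC50 from Hill-equation fits of qHTS concentration-response.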

Test [19] is described as follows: Cell Viability - LYMP1-002 - Assay at 40 hr (AID 994). In a few lines:
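LYMP1-002 human lymphoblastoid cells (2500/well, complete medium) were treated with compounds for 40 hr at 37 C. Intracellular ATP was measured by CellTiter-Glo luminescence, and AC50 values came from Hill-equation fits of concentration-response data; tetraoctylammonium bromide was the positive control.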

Setting [20] is: measured here: cell count channel max response.
[21] abbreviates: measured here: lipid channel max response.

DNA repair nuclease/redox regulator APEX1 (Homo sapiens), sequence (P27695 whole entry, looked up): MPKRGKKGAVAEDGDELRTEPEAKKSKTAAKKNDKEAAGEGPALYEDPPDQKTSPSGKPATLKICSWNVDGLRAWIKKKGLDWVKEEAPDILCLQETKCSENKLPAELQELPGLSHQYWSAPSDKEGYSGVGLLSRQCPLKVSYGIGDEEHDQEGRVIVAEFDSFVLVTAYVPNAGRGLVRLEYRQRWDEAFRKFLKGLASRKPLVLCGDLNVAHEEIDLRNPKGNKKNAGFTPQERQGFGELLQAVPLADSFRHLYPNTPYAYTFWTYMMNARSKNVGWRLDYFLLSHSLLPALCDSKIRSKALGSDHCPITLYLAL
Alpha-galactosidase A (Homo sapiens), sequence (P06280 whole entry, looked up): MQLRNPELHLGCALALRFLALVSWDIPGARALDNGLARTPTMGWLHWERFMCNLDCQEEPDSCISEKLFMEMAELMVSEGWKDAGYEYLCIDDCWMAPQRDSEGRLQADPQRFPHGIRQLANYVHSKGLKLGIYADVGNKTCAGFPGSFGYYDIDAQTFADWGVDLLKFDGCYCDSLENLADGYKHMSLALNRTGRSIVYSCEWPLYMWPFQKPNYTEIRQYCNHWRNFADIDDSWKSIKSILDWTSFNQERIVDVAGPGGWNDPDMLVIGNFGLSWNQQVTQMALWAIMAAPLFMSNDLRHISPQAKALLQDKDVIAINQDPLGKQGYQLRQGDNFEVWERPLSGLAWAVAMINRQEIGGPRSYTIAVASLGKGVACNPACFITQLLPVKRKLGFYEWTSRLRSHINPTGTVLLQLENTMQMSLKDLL

`Cn1cnc2c1c(=O)[nH]c(=O)n2C`: the call in test [1] and in [2] was inactive. Further, the activity change, negative = inhibition was -1.11% (inactive) in test [3] (at 25.7 µM (top of the series)); -1.44% (inactive) and 2.73% (inactive) in test [3] (at 57.5 µM (top of the series)). Further, the max response was -1.67% and 17.8% and 14.4% in test [3] (setting [20]); -0.915% and 15.2% and 17.5% in [3] (setting [21]). In addition, the Potency entry in test [4], in test [5] and in test [6] was “inactive” each time.
In the case of `CN(C)C(=N)N=C(N)N`, the activity change, negative = inhibition is 1.15% (inactive) in test [3] (at 25.7 µM (top of the series)) and 9.29% (inactive) in [3] (at 57.5 µM (top of the series)). Also, the max response in [3] (setting [20]) is 14.6% and 3.67%; in test [3] (setting [21]) it was 15.2% and 21.7%.
Consider `CC1COc2c(N3CCN(C)CC3)c(F)cc3c(=O)c(C(=O)O)cn1c23` (configuration not stated), for which the call in test [2] was inactive. Besides, in test [3] (at 57.5 µM (top of the series)), the activity change, negative = inhibition was 6.1% (inactive) and 7.75% (inactive). Besides, the max response was 10.5% and 11.1% in test [3] (setting [20]); 20.7% and 20.3% in [3] (setting [21]). Besides, the Potency entry in test [4] and in test [6] was “inactive” throughout.
Consider `CN1CCN(C2=Nc3cc(Cl)ccc3Nc3ccccc32)CC1`, for which the outcome in test [1] and in test [2] was inactive. Moreover, the Potency entry in test [4], in test [5] and in test [6] was “inactive” in each case.
For `COc1ccccc1OCCNCC(O)COc1cccc2[nH]c3ccccc3c12` (configuration not stated), the activity change, negative = inhibition in test [3] (at 57.5 µM (top of the series)) is 6.43% (inactive). In addition, the figures for the max response in [3] (setting [20]) and in test [3] (setting [21]) were 5.72% and 13%, respectively.
The matching figures for `CC(=O)OCC(CCn1cnc2cnc(N)nc21)COC(C)=O`: 8.16% (inactive), 10.2% and 23.5%.
For `Nc1nnc(-c2cccc(Cl)c2Cl)c(N)n1`, the result in test [1] and in test [2] was inactive. In test [3] (at 57.5 µM (top of the series)), the activity change, negative = inhibition is 1.91% (inactive). In addition, the values for the max response in test [3] (setting [20]) and in [3] (setting [21]) were 18.9% and 20.6%, respectively. For the same compound, the Potency entry in [5] and in test [6] was “inactive” throughout.
On to `O=C(c1ccc(F)cc1)C1CCN(CCn2c(=O)[nH]c3ccccc3c2=O)CC1`, for which the compound was classed as inactive in [1] and in test [2]. For the same compound, in test [3] (at 57.5 µM (top of the series)), the activity change, negative = inhibition was 3.6% (inactive) and 3.32% (inactive). For the same compound, the max response in test [3] (setting [20]) is 11.4% and 58.6%; in test [3] (setting [21]), 27.6% and 62%. The Potency entry in test [6] was “inactive”.
As to `CC(C)NCC(O)c1ccc(O)c(O)c1` (configuration not stated), the result in test [7], in test [8], in test [9], in test [10], in test [11] and in [12] was inactive. In addition, the call in [13], in [14], in test [15], in test [16], in [17] and in test [18] was inactive. In addition, the compound was called inactive in test [2]. Besides, the Potency entry in test [19], in test [4] and in test [6] was “inactive” in each case. For the same compound, the activity change, negative = inhibition in test [3] (at 57.5 µM (top of the series)) was 4.99% (inactive) and 0.312% (inactive) and 1.86% (inactive). The max response in test [3] (setting [20]) was 14.1% and -2.95% and -6.8%; in test [3] (setting [21]) it was 18.9% and -2.86% and -5.68%.

The values are drawn from PubChem BioAssay (NCATS).
